Measured values published in the supplement of paper PMC6607015.
Where a name gives a salt, the structure may show the parent alone.

Assays:
Details in all cases: compound concentration in added solution (µM; 5 µl added to 20 µl cells): 10; 18 h
[1] = tested on: A431; assay: LBPA endosome anti-LBPA integrated intensity (sum per cell), Z-score; higher = more LBPA staining
Method in brief: (§1)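 The data are Z-scores, normalised in AcuityXpress, of integrated LBPA or filipin intensity in each cell, either whole-cell or restricted to LBPA endosomes. HeLa MZ or A431 cells, 3,500 per well in 20 µl, were seeded onto 5 µl of 10 µM compound solution in duplicate 384-well plates and incubated 18 h. Fixed cells were stained and imaged, with intensities extracted by MetaXpress segmentation.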

[2] = tested on: HeLa MZ; assay: as above
Method in brief: as §1

[3] = tested on: A431; assay: whole-cell filipin (free cholesterol) integrated intensity, Z-score; higher = more cholesterol staining
Method in brief: as §1

[4] = tested on: HeLa MZ; assay: as above
Method in brief: as §1

[5] = tested on: A431; assay: filipin (cholesterol) integrated intensity within LBPA endosomes, Z-score; higher = more cholesterol in LBPA endosomes
Method in brief: as §1

[6] = tested on: HeLa MZ; assay: as above
Method in brief: as §1

C[N+]1(C)CCCC(OC(=O)C(O)(c2ccccc2)c2ccccc2)C1 (stereo not given) [Mepenzolate bromide]
LBPA endosome anti-LBPA integrated intensity (z-score) [1]: -0.582
LBPA endosome anti-LBPA integrated intensity (z-score) [2]: -0.861
whole-cell filipin (z-score) [3]: -0.409
whole-cell filipin (z-score) [4]: -0.0861
filipin (z-score) [5]: -0.481
filipin (z-score) [6]: -0.374

C#CCN(C)[C@H](C)Cc1ccccc1 [Selegiline hydrochloride]
LBPA endosome anti-LBPA integrated intensity (z-score) [1]: -0.688
LBPA endosome anti-LBPA integrated intensity (z-score) [2]: -1.62
whole-cell filipin (z-score) [3]: -0.708
whole-cell filipin (z-score) [4]: -0.332
filipin (z-score) [5]: -0.535
filipin (z-score) [6]: -0.657

O=P1(N(CCCl)CCCl)NCCCO1 (stereo not given) [Cyclophosphamide]
LBPA endosome anti-LBPA integrated intensity (z-score) [1]: -0.0725
LBPA endosome anti-LBPA integrated intensity (z-score) [2]: 1.02
whole-cell filipin (z-score) [3]: 0.399
whole-cell filipin (z-score) [4]: 0.209
filipin (z-score) [5]: -0.311
filipin (z-score) [6]: 0.352

C[C@]12CC[C@@H](O)C[C@H]1CC[C@@H]1[C@@H]2CC[C@]2(C)C(=O)CC[C@@H]12 [3-alpha-Hydroxy-5-beta-androstan-17-one]
LBPA endosome anti-LBPA integrated intensity (z-score) [1]: -0.153
LBPA endosome anti-LBPA integrated intensity (z-score) [2]: 1.16
whole-cell filipin (z-score) [3]: 0.209
whole-cell filipin (z-score) [4]: 0.519
filipin (z-score) [5]: -0.175
filipin (z-score) [6]: -0.161

C(#CCN1CCCC1)CN1CCCC1 [Tremorine dihydrochloride]
LBPA endosome anti-LBPA integrated intensity (z-score) [1]: -0.282
LBPA endosome anti-LBPA integrated intensity (z-score) [2]: 0.485
whole-cell filipin (z-score) [3]: -0.922
whole-cell filipin (z-score) [4]: -0.198
filipin (z-score) [5]: -0.368
filipin (z-score) [6]: 0.452

C=CCC1(CC(C)C)C(=O)NC(=O)NC1=O [Butalbital]
LBPA endosome anti-LBPA integrated intensity (z-score) [1]: -0.477
LBPA endosome anti-LBPA integrated intensity (z-score) [2]: -0.493
whole-cell filipin (z-score) [3]: -0.608
whole-cell filipin (z-score) [4]: -0.648
filipin (z-score) [5]: -0.55
filipin (z-score) [6]: -0.51

C=C(C)[C@@H]1[C@H]2OC(=O)[C@@H]1[C@]1(O)C[C@H]3O[C@]34C(=O)O[C@H]2[C@]14C [Picrotoxinin]
LBPA endosome anti-LBPA integrated intensity (z-score) [1]: -0.582
LBPA endosome anti-LBPA integrated intensity (z-score) [2]: -0.88
whole-cell filipin (z-score) [3]: -0.718
whole-cell filipin (z-score) [4]: -0.469
filipin (z-score) [5]: -0.448
filipin (z-score) [6]: -0.32

CN(C)C(=O)Oc1cccc([N+](C)(C)C)c1 [Neostigmine bromide]
LBPA endosome anti-LBPA integrated intensity (z-score) [1]: -0.478
LBPA endosome anti-LBPA integrated intensity (z-score) [2]: -0.496
whole-cell filipin (z-score) [3]: -0.63
whole-cell filipin (z-score) [4]: -0.608
filipin (z-score) [5]: -0.499
filipin (z-score) [6]: -0.715

CCNC1(c2cccs2)CCCCC1=O (stereo not given) [Tiletamine hydrochloride]
LBPA endosome anti-LBPA integrated intensity (z-score) [1]: -0.499
LBPA endosome anti-LBPA integrated intensity (z-score) [2]: -0.0498
whole-cell filipin (z-score) [3]: -0.0108
whole-cell filipin (z-score) [4]: -0.435
filipin (z-score) [5]: -0.475
filipin (z-score) [6]: -0.463

NCC(CC(=O)O)c1ccc(Cl)cc1 (racemic) [Baclofen (R,S)]
LBPA endosome anti-LBPA integrated intensity (z-score) [1]: -0.529
LBPA endosome anti-LBPA integrated intensity (z-score) [2]: -1.07
whole-cell filipin (z-score) [3]: -1.03
whole-cell filipin (z-score) [4]: -0.783
filipin (z-score) [5]: -0.513
filipin (z-score) [6]: -0.613

CN1CCC2(C)c3cc(O)ccc3N(C)C12 (single isomer, unassigned; (-)) [(-)-Eseroline fumarate salt]
LBPA endosome anti-LBPA integrated intensity (z-score) [1]: -0.298
LBPA endosome anti-LBPA integrated intensity (z-score) [2]: 0.682
whole-cell filipin (z-score) [3]: 0.444
whole-cell filipin (z-score) [4]: -0.261
filipin (z-score) [5]: -0.415
filipin (z-score) [6]: -0.33

NC(=O)C[S+]([O-])C(c1ccccc1)c1ccccc1 (stereo not given) [Modafinil]
LBPA endosome anti-LBPA integrated intensity (z-score) [1]: -0.574
LBPA endosome anti-LBPA integrated intensity (z-score) [2]: -0.833
whole-cell filipin (z-score) [3]: -0.743
whole-cell filipin (z-score) [4]: -0.382
filipin (z-score) [5]: -0.532
filipin (z-score) [6]: -0.453

Cc1cc(C(C#N)c2ccc(Cl)cc2)c(Cl)cc1NC(=O)c1cc(I)cc(I)c1O (stereo not given) [Closantel]
LBPA endosome anti-LBPA integrated intensity (z-score) [1]: -0.54
LBPA endosome anti-LBPA integrated intensity (z-score) [2]: -1
whole-cell filipin (z-score) [3]: -0.93
whole-cell filipin (z-score) [4]: -0.632
filipin (z-score) [5]: -0.512
filipin (z-score) [6]: -0.663

C=CCN1CC[C@]23c4c5ccc(O)c4O[C@H]2C(=O)CC[C@@]3(O)[C@H]1C5 [Naloxone hydrochloride]
LBPA endosome anti-LBPA integrated intensity (z-score) [1]: -0.497
LBPA endosome anti-LBPA integrated intensity (z-score) [2]: -0.128
whole-cell filipin (z-score) [3]: -0.72
whole-cell filipin (z-score) [4]: -1.07
filipin (z-score) [5]: -0.454
filipin (z-score) [6]: -0.503

CC(C)(C)NCC(O)c1cc(Cl)c(N)c(Cl)c1 (stereo not given) [Clenbuterol hydrochloride]
LBPA endosome anti-LBPA integrated intensity (z-score) [1]: 0.0925
LBPA endosome anti-LBPA integrated intensity (z-score) [2]: 0.441
whole-cell filipin (z-score) [3]: -0.358
whole-cell filipin (z-score) [4]: -0.387
filipin (z-score) [5]: -0.383
filipin (z-score) [6]: -0.295

COc1cccc(C2(O)CCCCC2CN(C)C)c1 (stereo not given) [Tramadol hydrochloride]
LBPA endosome anti-LBPA integrated intensity (z-score) [1]: -0.437
LBPA endosome anti-LBPA integrated intensity (z-score) [2]: 0.543
whole-cell filipin (z-score) [3]: -0.062
whole-cell filipin (z-score) [4]: -0.487
filipin (z-score) [5]: -0.403
filipin (z-score) [6]: -0.176

CC(=O)OCC1=C(C(=O)O)N2C(=O)[C@@H](N)[C@H]2SC1 [Cephalosporanic acid, 7-amino]
LBPA endosome anti-LBPA integrated intensity (z-score) [1]: -0.605
LBPA endosome anti-LBPA integrated intensity (z-score) [2]: -1.08
whole-cell filipin (z-score) [3]: -0.806
whole-cell filipin (z-score) [4]: -0.877
filipin (z-score) [5]: -0.581
filipin (z-score) [6]: -0.604

NCCc1c[nH]c2ccc(O)cc12 [Serotonin hydrochloride]
LBPA endosome anti-LBPA integrated intensity (z-score) [1]: -0.716
LBPA endosome anti-LBPA integrated intensity (z-score) [2]: -1.58
whole-cell filipin (z-score) [3]: -1.04
whole-cell filipin (z-score) [4]: -1.21
filipin (z-score) [5]: -0.627
filipin (z-score) [6]: -0.624

C[C@]12CC[C@H](O)C[C@@H]1CC[C@@H]1[C@@H]2CC[C@]2(C)C(=O)CC[C@@H]12 [Epiandrosterone]
LBPA endosome anti-LBPA integrated intensity (z-score) [1]: 1.56
LBPA endosome anti-LBPA integrated intensity (z-score) [2]: 0.767
whole-cell filipin (z-score) [3]: 2.3
whole-cell filipin (z-score) [4]: 2.67
filipin (z-score) [5]: 2.15
filipin (z-score) [6]: 1.85

CC(N)C(O)c1ccccc1 (stereo not given) [Phenylpropanolamine hydrochloride]
LBPA endosome anti-LBPA integrated intensity (z-score) [1]: -0.541
LBPA endosome anti-LBPA integrated intensity (z-score) [2]: -1.1
whole-cell filipin (z-score) [3]: -0.689
whole-cell filipin (z-score) [4]: -0.0866
filipin (z-score) [5]: -0.502
filipin (z-score) [6]: -0.451

CCC1(c2ccc(N)cc2)CCC(=O)NC1=O (stereo not given) [Glutethimide, para-amino]
LBPA endosome anti-LBPA integrated intensity (z-score) [1]: -0.66
LBPA endosome anti-LBPA integrated intensity (z-score) [2]: -1.41
whole-cell filipin (z-score) [3]: -1.07
whole-cell filipin (z-score) [4]: -1
filipin (z-score) [5]: -0.544
filipin (z-score) [6]: -0.691

CN1[C@@H]2C[C@@H](OC(=O)[C@H](CO)c3ccccc3)C[C@H]1[C@@H]1O[C@@H]12 [Scopolamine hydrochloride]
LBPA endosome anti-LBPA integrated intensity (z-score) [1]: -0.422
LBPA endosome anti-LBPA integrated intensity (z-score) [2]: -0.0951
whole-cell filipin (z-score) [3]: -0.247
whole-cell filipin (z-score) [4]: 0.118
filipin (z-score) [5]: -0.45
filipin (z-score) [6]: -0.0653

CC(=O)[C@H]1CC[C@H]2[C@@H]3CC[C@H]4C[C@H](O)CC[C@]4(C)[C@H]3C(=O)C[C@]12C [Alfaxalone]
LBPA endosome anti-LBPA integrated intensity (z-score) [1]: 1.82
LBPA endosome anti-LBPA integrated intensity (z-score) [2]: 1.23
whole-cell filipin (z-score) [3]: 0.358
whole-cell filipin (z-score) [4]: -0.273
filipin (z-score) [5]: 0.378
filipin (z-score) [6]: -0.0632

C[C@]12Cc3c[nH]nc3C[C@@H]1CC[C@@H]1[C@@H]2CC[C@@]2(C)[C@H]1CC[C@]2(C)O [Stanozolol]
LBPA endosome anti-LBPA integrated intensity (z-score) [1]: 0.154
LBPA endosome anti-LBPA integrated intensity (z-score) [2]: 1.15
whole-cell filipin (z-score) [3]: 0.353
whole-cell filipin (z-score) [4]: -0.167
filipin (z-score) [5]: 0.0473
filipin (z-score) [6]: -0.12

COc1ccc(Cc2nccc3cc(OC)c(OC)cc23)cc1OC [Papaverine hydrochloride]
LBPA endosome anti-LBPA integrated intensity (z-score) [1]: -0.662
LBPA endosome anti-LBPA integrated intensity (z-score) [2]: 0.0558
whole-cell filipin (z-score) [3]: -0.685
whole-cell filipin (z-score) [4]: -0.814
filipin (z-score) [5]: -0.607
filipin (z-score) [6]: -0.356

C[C@@H]1CC[C@H]2[C@@H](C)C(=O)O[C@@H]3O[C@@]4(C)CC[C@@H]1[C@]32OO4 [Artemisinin]
LBPA endosome anti-LBPA integrated intensity (z-score) [1]: -0.479
LBPA endosome anti-LBPA integrated intensity (z-score) [2]: 0.63
whole-cell filipin (z-score) [3]: -0.6
whole-cell filipin (z-score) [4]: 0.161
filipin (z-score) [5]: -0.503
filipin (z-score) [6]: -0.315

CNC(=O)Oc1ccc2c(c1)[C@]1(C)CCN(C)[C@@H]1N2C [Eserine sulfate, physostigmine sulfate]
LBPA endosome anti-LBPA integrated intensity (z-score) [1]: -0.59
LBPA endosome anti-LBPA integrated intensity (z-score) [2]: -0.404
whole-cell filipin (z-score) [3]: -0.783
whole-cell filipin (z-score) [4]: -0.229
filipin (z-score) [5]: -0.479
filipin (z-score) [6]: -0.36

CC(NC(C)(C)C)C(=O)c1cccc(Cl)c1 (stereo not given) [Bupropion hydrochloride]
LBPA endosome anti-LBPA integrated intensity (z-score) [1]: -0.577
LBPA endosome anti-LBPA integrated intensity (z-score) [2]: -0.652
whole-cell filipin (z-score) [3]: -0.448
whole-cell filipin (z-score) [4]: -0.134
filipin (z-score) [5]: -0.453
filipin (z-score) [6]: -0.438

C=C1[C@@H]2CC[C@H]3[C@]4(C)C[C@H](O[C@@H]5O[C@H](CO)[C@@H](OS(=O)(=O)O)[C@H](OS(=O)(=O)O)[C@H]5OC(=O)CC(C)C)C[C@@H](C(=O)O)[C@H]4CC[C@]3(C2)[C@@H]1O [Atractyloside potassium salt]
LBPA endosome anti-LBPA integrated intensity (z-score) [1]: -0.439
LBPA endosome anti-LBPA integrated intensity (z-score) [2]: -0.0672
whole-cell filipin (z-score) [3]: -0.293
whole-cell filipin (z-score) [4]: -0.252
filipin (z-score) [5]: -0.383
filipin (z-score) [6]: -0.47

CC(Cc1ccc(O)cc1)NCC(O)c1cc(O)cc(O)c1 (stereo not given) [Fenoterol hydrobromide]
LBPA endosome anti-LBPA integrated intensity (z-score) [1]: -0.386
LBPA endosome anti-LBPA integrated intensity (z-score) [2]: 0.00712
whole-cell filipin (z-score) [3]: -0.429
whole-cell filipin (z-score) [4]: -0.631
filipin (z-score) [5]: -0.574
filipin (z-score) [6]: -0.584
